Results filed as inconclusive are left out. Calls of active or inactive are those of the source. The call rests on the fitted dose curve; in most records, active means well fitted curve in the direction sought with a large enough effect; inconclusive means small, poorly fitted or top-dose-only effect, or another doubt; inactive means no such curve, though single readings can be large; an effect the other way counts as inactive or inconclusive.
Columns and labels:
[1] = qHTS for Activators of p53 Stress Response Pathway screened against the NCATS CANVASS Library (AID 1347388)
Method in brief: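 Beta-lactamase reporter driven by p53 response elements in HCT-116 cells, read as the 460 nm/530 nm emission ratio after CCF4 loading, following 16 h of exposure to an 11-point series. Cell viability was measured in the same wells by CellTiter-Glo luminescence.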

[2] = Secretion counterscreen for inhibitors of the SERCaMP assay screened against the NCATS CANVASS Library (AID 1347390);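 further: light from luciferase secreted into medium read as a measure of general secretion; series mostly up to about 77 µM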
Method in brief: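 Natural products are titrated in an 11-point series up to 77 uM onto SH-SY5Y-GLuc STOP cells for 20 h. Secreted reporter activity is measured as coelenterazine-driven luminescence, with Brefeldin A on each plate.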

[3] = qHTS for activators of Nrf2/ARE signaling pathway screened against the NCATS CANVASS Library (AID 1347391); further: nearly all actives have a fitted effect of over 60% in size
Method in brief: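 HepG2 ARE-bla; cpd 11-pt qHTS, 16 h 37C/5% CO2; CCF4 substrate 2 h RT; read ex 405 / em 460 + 530 nm. Viability by CellTiter-Glo luminescence, 30 min RT.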

[4] = qHTS for activators of dead-cell proteases activity screened against the NCATS CANVASS Library (AID 1347392);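 further: luminescence from protease leaking out of membrane-damaged cells cleaving impermeant substrate; rising signal means more cytotoxicity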
Method in brief: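 Luminescent dead-cell protease readout (AAF-aminoluciferin, 15 min, room temperature) after 5 h compound treatment of HepG2 cells (2000/well, pre-attached 18 h). Eleven concentrations.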

[5] = qHTS for inhibitors of ER calcium dysfunction: SERCaMP assay screened against the NCATS CANVASS Library (AID 1347393);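 further: series mostly up to about 77 µM; lower secreted reporter signal means inhibitor of ER calcium depletion; nearly all actives have a fitted effect of over 40% in size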
Method in brief: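 Thapsigargin-induced ER calcium depletion drives GLuc-SERCaMP secretion from SH-SY5Y cells; compounds given 16 h beforehand were scored by lowered coelenterazine luminescence after 4 h challenge.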

[6] = Vero-766 cells viability qHTS against the NCATS CANVASS Library: Counterscreen for Zika virus inhibition assay (AID 1347394); further: series mostly up to about 46 µM; nearly all actives have a fitted effect of over 60% in size
Method in brief: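 Counterscreen for toxicity: Vero 766 cells exposed 72 h to an 11-point compound series, viability by CellTiter-Glo.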

[7] = qHTS for inhibitors of Wild type Zika virus screened against the NCATS CANVASS Library (AID 1347396);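 further: ATP luminescence of surviving cells so rescue from viral cell killing; series mostly up to about 46 µM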
Method in brief: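 Protection against wild-type Zika cytopathic effect is measured in African green monkey Vero 766 cells exposed to an 11-point compound series. Surviving cells are quantified by CellTiter Glo luminescence after 72 h.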

[8] = Viability qHTS for inhibitors of the SERCaMP assay screened against the NCATS CANVASS Library (AID 1347400); further: series mostly up to about 92 µM; nearly all actives have a fitted effect of over 70% in size
Source text: Natural products and their derivatives continue to be wellsprings of nascent therapeutic potential. However, many laboratories have limited resources for biological evaluation, leaving their previously isolated or synthesized compounds largely or completely untested. To address this issue, the Canvass library of natural products was assembled (https://tripod.nih.gov/canvass), in collaboration with academic and industry researchers, for quantitative high-throughput screening (qHTS) across a diverse set of cell-based and biochemical assays. The pure (>85% purity by liquid chromatography/mass spectrometry [LC/MS]) Canvass library of 346 natural products were submitted by 45 academic laboratories and companies around the world. We collected pure natural products to circumvent deconvolution and structure elucidation due to time and resource limitations. The library was formatted into 1536-well plates and evaluated in 50 qHTS (in an 11-pnt concentration series) bioassays with broad scope of disease-relevant mechanisms. The resulting data set from 50 different assays was then systematically analyzed to identify overall trends and specific natural products with interesting biological activities. […]
SERCaMP Viability assay protocol: 1. […] Luminescence signal was obtained via the ViewLux plate reader (Perkin Elmer) using the clear emission filter and 1x binning, 2 seconds exposure settings.

[9] = Redox Reaction Profiling qHTS: Assay Interference Panel against the NCATS CANVASS Library (AID 1347401)
Method in brief: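 Redox-cycling liability assessed as DTT-driven conversion of resazurin (5 uM, with 200 uM DTT, HEPES pH 7.3) to fluorescent resorufin. Fluorescence at 525/598 nm measured initially and after 15 min dark incubation.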

[10] = qHTS assay for small molecule disruptors of mitochondrial membrane potential screened against the NCATS CANVASS Library (AID 1347389); further: series mostly up to about 46 µM; nearly all actives have a fitted effect of over 60% in size
Method in brief: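 Red/green fluorescence ratio read-out: J-aggregates ex 540/em 590 nm, monomers ex 490/em 535 nm. HepG2, 1 hr compound treatment, then 30 min Mito-MPS dye at 37C. 11-pt qHTS concentration series.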

Measured: outcome

CC1=C2C(=O)O[C@@H](c3ccoc3)[C@]2(C)CCC1
inactive: [1] | [2] | [3] | [4] | [5] | [6] | [7] | [8] | [9]

C/C=C/C=C/C(CC(=O)O)Nc1ccc(C=O)cc1 (centres undefined)
inactive: [1] | [10] | [2] | [3] | [4] | [5] | [6] | [7] | [8] | [9]

Source: PubChem BioAssay (NCATS)
